From PubChem BioAssay (NCI)
Compounds without any hit were thinned out: in the full panel of roughly 83,000, 20% have a hit.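 Each cell line was grown in a 96-well plate and treated with one concentration of compound for 48 hours. Values below 10 were considered active.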 The source made the active and inactive calls.

Key:
Test in all cases: NCI-60 one-dose screen, 48 h (100 = growth as untreated, 0 = no growth, -100 = all killed)
Details in all cases: 10 µM unless noted
SR leukemia = system: SR leukemia
RPMI-8226 leukemia = system: RPMI-8226 leukemia
OVCAR-8 ovarian = system: OVCAR-8 ovarian
OVCAR-5 ovarian = system: OVCAR-5 ovarian
OVCAR-4 ovarian = system: OVCAR-4 ovarian
SK-OV-3 ovarian = system: SK-OV-3 ovarian
IGROV1 ovarian = system: IGROV1 ovarian
OVCAR-3 ovarian = system: OVCAR-3 ovarian
NCI/ADR-RES ovarian = system: NCI/ADR-RES ovarian
T-47D breast = system: T-47D breast
BT-549 breast = system: BT-549 breast
MDA-MB-435 melanoma = system: MDA-MB-435 melanoma
SW-620 colon = system: SW-620 colon
MCF7 breast = system: MCF7 breast
HCT-116 colon = system: HCT-116 colon
HCC-2998 colon = system: HCC-2998 colon
KM12 colon = system: KM12 colon

Measured: growth

CN(C)c1ccc2cc(-c3nc4ccccc4s3)c(N)nc2c1
active: MDA-MB-435 melanoma 5.06%
inactive: SR leukemia 20.9% | RPMI-8226 leukemia 10.6% | OVCAR-8 ovarian 67.8% | OVCAR-5 ovarian 121% | OVCAR-4 ovarian 78.3% | SK-OV-3 ovarian 50.9% | IGROV1 ovarian 63.6% | OVCAR-3 ovarian 11.9% | NCI/ADR-RES ovarian 34.3% | T-47D breast 48.5% | BT-549 breast 61.8% | SW-620 colon 43.6% | MCF7 breast 19.7% | HCT-116 colon 43.8% | HCC-2998 colon 77.6% | KM12 colon 26.9%

COC1OCC(OS(=O)(=O)c2ccc(C)cc2)C(OC(=O)c2ccccc2)C1OC(=O)c1ccccc1 (stereo unspecified)
inactive: SR leukemia 39.6% | RPMI-8226 leukemia 45.5% | OVCAR-8 ovarian 69.3% | OVCAR-5 ovarian 72.5% | OVCAR-4 ovarian 57% | SK-OV-3 ovarian 86.1% | IGROV1 ovarian 37.8% | T-47D breast 44.4% | BT-549 breast 39.1% | SW-620 colon 19.5% | MCF7 breast 22.6% | HCT-116 colon 32.4% | HCC-2998 colon 56.9% | KM12 colon 30.7%
active: OVCAR-3 ovarian -12.4% | NCI/ADR-RES ovarian -6.71% | MDA-MB-435 melanoma -5.87%

O=C(Nc1ccc(-n2cc(-c3ccncc3)c(-c3ccc(O)c(Cl)c3)n2)cc1)c1ccc(Cl)c(Cl)c1
active: RPMI-8226 leukemia -27.7%
inactive: SR leukemia 18.6% | OVCAR-8 ovarian 25.7% | OVCAR-5 ovarian 71.2% | OVCAR-4 ovarian 78.9% | SK-OV-3 ovarian 66.6% | IGROV1 ovarian 61.5% | OVCAR-3 ovarian 25.7% | NCI/ADR-RES ovarian 24.9% | T-47D breast 36.5% | BT-549 breast 29.3% | MDA-MB-435 melanoma 27.1% | SW-620 colon 37.3% | MCF7 breast 28.5% | HCT-116 colon 12.3% | HCC-2998 colon 33.2% | KM12 colon 24.6%

S=C=NP1(N=C=S)=NP(N=C=S)(N=C=S)=NP(N=C=S)(N=C=S)=NP(N=C=S)(N=C=S)=N1 (stereo unspecified)
inactive: SR leukemia 88.8% | RPMI-8226 leukemia 103% | OVCAR-8 ovarian 95.6% | OVCAR-5 ovarian 107% | OVCAR-4 ovarian 96.7% | SK-OV-3 ovarian 84.3% | IGROV1 ovarian 97.9% | OVCAR-3 ovarian 112% | NCI/ADR-RES ovarian 107% | T-47D breast 82.3% | BT-549 breast 80.4% | MDA-MB-435 melanoma 104% | SW-620 colon 108% | MCF7 breast 91% | HCT-116 colon 98.8% | HCC-2998 colon 102% | KM12 colon 102%

O=C(Nc1ccc(-n2ccc3c(NC(=O)c4ccccc4)ncnc32)cc1)Nc1ccc(Cl)c(C(F)(F)F)c1
active: SR leukemia 6.03% | RPMI-8226 leukemia -38% | OVCAR-8 ovarian -25.3% | OVCAR-4 ovarian -42.8% | IGROV1 ovarian -3.16% | OVCAR-3 ovarian -86.6% | MDA-MB-435 melanoma 7.71% | MCF7 breast -51.3% | HCT-116 colon -77.6% | KM12 colon -25.4%
inactive: OVCAR-5 ovarian 17.8% | SK-OV-3 ovarian 79.2% | NCI/ADR-RES ovarian 16% | T-47D breast 12% | BT-549 breast 56% | SW-620 colon 12.6% | HCC-2998 colon 30.8%

O=C(Nc1ccc(-n2ccc3c(NC(=O)c4ccccc4)nccc32)cc1)Nc1ccc(Cl)c(Cl)c1
active: SR leukemia -30.3% | RPMI-8226 leukemia -49.6% | OVCAR-8 ovarian -45% | OVCAR-4 ovarian -4.39% | IGROV1 ovarian 4.31% | OVCAR-3 ovarian -79.6% | NCI/ADR-RES ovarian -34.4% | MDA-MB-435 melanoma -58.9% | SW-620 colon -64.6% | MCF7 breast -91.9% | HCT-116 colon -94.5% | HCC-2998 colon -57.6% | KM12 colon -49.1%
inactive: OVCAR-5 ovarian 50% | SK-OV-3 ovarian 59.7% | T-47D breast 20.7% | BT-549 breast 40.3%

CCC(CC(C)C)Nc1ccc(NC(CC)CC(C)C)cc1 (stereo unspecified)
inactive: SR leukemia 48.9% | OVCAR-8 ovarian 87.6% | OVCAR-5 ovarian 108% | OVCAR-4 ovarian 75.8% | SK-OV-3 ovarian 94.4% | IGROV1 ovarian 83.9% | NCI/ADR-RES ovarian 96.6% | T-47D breast 69.2% | BT-549 breast 97.1% | MDA-MB-435 melanoma 107% | SW-620 colon 84.2% | MCF7 breast 89.5% | HCT-116 colon 59.2% | HCC-2998 colon 95.6% | KM12 colon 63.2%
active: RPMI-8226 leukemia -5.42% | OVCAR-3 ovarian -6.06%

COc1cc(-c2nc(N)n(CC(=O)Nc3ccc(/C(C)=N\O)cc3)n2)cc(OC)c1OC
inactive: SR leukemia 83% | RPMI-8226 leukemia 94.3% | OVCAR-8 ovarian 74.3% | OVCAR-5 ovarian 114% | OVCAR-4 ovarian 112% | SK-OV-3 ovarian 87.9% | IGROV1 ovarian 96.8% | OVCAR-3 ovarian 106% | NCI/ADR-RES ovarian 105% | T-47D breast 91.2% | BT-549 breast 108% | MDA-MB-435 melanoma 82% | SW-620 colon 95.2% | MCF7 breast 89.2% | HCT-116 colon 101% | HCC-2998 colon 102% | KM12 colon 97.3%

COc1cc(C(=O)NNC(=O)c2ccccc2C(=O)O)cc(OC)c1OC
inactive: RPMI-8226 leukemia 10.8% | OVCAR-8 ovarian 39.5% | OVCAR-5 ovarian 84.5% | OVCAR-4 ovarian 77.7% | SK-OV-3 ovarian 52% | IGROV1 ovarian 50.2% | OVCAR-3 ovarian 29% | NCI/ADR-RES ovarian 37.7% | T-47D breast 39.5% | BT-549 breast 58.4% | MDA-MB-435 melanoma 60.4% | SW-620 colon 36.9% | MCF7 breast 30.1% | HCT-116 colon 29% | HCC-2998 colon 68.5% | KM12 colon 36.9%
active: SR leukemia -10.9%

O=C(N/N=C/c1ccccc1O)c1ccccc1O
inactive: SR leukemia 17.1% | RPMI-8226 leukemia 37.4% | OVCAR-8 ovarian 25.1% | OVCAR-5 ovarian 55.3% | OVCAR-4 ovarian 24.3% | SK-OV-3 ovarian 47.7% | IGROV1 ovarian 24.3% | OVCAR-3 ovarian 39.8% | NCI/ADR-RES ovarian 21% | T-47D breast 25.7% | BT-549 breast 34% | MDA-MB-435 melanoma 63% | SW-620 colon 41.4% | MCF7 breast 11.1% | HCT-116 colon 26.7% | HCC-2998 colon 43% | KM12 colon 33.5%

O=C(Nc1ccc(-n2ccc3c(NC(=O)c4ccccc4)ncnc32)cc1)Nc1cccc(Cl)c1Cl
inactive: SR leukemia 21.8% | RPMI-8226 leukemia 10.2% | OVCAR-8 ovarian 13.4% | OVCAR-5 ovarian 17.5% | T-47D breast 42.8% | BT-549 breast 49.2% | SW-620 colon 11.5% | HCC-2998 colon 64.6% | KM12 colon 20.7%
active: OVCAR-4 ovarian -74.3% | SK-OV-3 ovarian -14.8% | IGROV1 ovarian -3.19% | OVCAR-3 ovarian -41.7% | NCI/ADR-RES ovarian 4.77% | MDA-MB-435 melanoma -4.29% | MCF7 breast 2.07% | HCT-116 colon -25.4%

C=C1C(=O)O[C@H]2[C@H]1CC/C(COC(=O)c1ccc(Br)cc1)=C\CC[C@@]1(C)O[C@@H]21
inactive: SK-OV-3 ovarian 111% | NCI/ADR-RES ovarian 24.7% | HCC-2998 colon 87.3% | KM12 colon 56.2%
active: SR leukemia -27.5% | RPMI-8226 leukemia -44.5% | OVCAR-8 ovarian -36.6% | OVCAR-5 ovarian 1.16% | OVCAR-4 ovarian -14.3% | IGROV1 ovarian -57.6% | OVCAR-3 ovarian -81.2% | T-47D breast -47% | BT-549 breast -8.16% | MDA-MB-435 melanoma -35.4% | SW-620 colon -47.5% | MCF7 breast -18.5% | HCT-116 colon -84.3%

OCCOCC(F)(F)F
inactive: SR leukemia 78.7% | RPMI-8226 leukemia 90.2% | OVCAR-8 ovarian 116% | OVCAR-5 ovarian 96% | OVCAR-4 ovarian 100% | SK-OV-3 ovarian 113% | IGROV1 ovarian 113% | OVCAR-3 ovarian 109% | NCI/ADR-RES ovarian 106% | T-47D breast 104% | BT-549 breast 97.7% | MDA-MB-435 melanoma 94.4% | SW-620 colon 100% | MCF7 breast 105% | HCT-116 colon 106% | HCC-2998 colon 104% | KM12 colon 113%

O=C(NCCNc1nccc(-c2c(-c3cccc(O)c3)nc3sccn23)n1)c1ccccc1
inactive: SR leukemia 68% | RPMI-8226 leukemia 76.8% | OVCAR-8 ovarian 66.6% | OVCAR-5 ovarian 90.6% | OVCAR-4 ovarian 98% | SK-OV-3 ovarian 65.1% | IGROV1 ovarian 57.4% | OVCAR-3 ovarian 92.3% | NCI/ADR-RES ovarian 99.7% | T-47D breast 58.6% | BT-549 breast 61.4% | MDA-MB-435 melanoma 24% | SW-620 colon 78.2% | MCF7 breast 38.1% | HCT-116 colon 42.5% | HCC-2998 colon 97.8% | KM12 colon 75.9%

O=C(Nc1ccc(-n2cc(-c3ccncc3)c(-c3ccc(O)c(Cl)c3)n2)cc1)Nc1ccc(Cl)c(C(F)(F)F)c1
active: SR leukemia 4.23% | RPMI-8226 leukemia -19.2% | OVCAR-3 ovarian 1.16% | BT-549 breast -19.4% | MDA-MB-435 melanoma -0.731% | HCT-116 colon 6.73% | KM12 colon 6.77%
inactive: OVCAR-8 ovarian 15.2% | OVCAR-5 ovarian 43.4% | OVCAR-4 ovarian 42.2% | SK-OV-3 ovarian 32.6% | IGROV1 ovarian 22.8% | NCI/ADR-RES ovarian 17.9% | T-47D breast 29.2% | SW-620 colon 19.6% | MCF7 breast 15% | HCC-2998 colon 22%

ClC1c2ccccc2CCc2ccccc21
inactive: SR leukemia 89.2% | RPMI-8226 leukemia 92% | OVCAR-8 ovarian 94.7% | OVCAR-5 ovarian 86.4% | OVCAR-4 ovarian 85.9% | SK-OV-3 ovarian 91.2% | IGROV1 ovarian 72.5% | OVCAR-3 ovarian 100% | NCI/ADR-RES ovarian 116% | T-47D breast 74.6% | BT-549 breast 93.8% | MDA-MB-435 melanoma 110% | SW-620 colon 101% | MCF7 breast 92.1% | HCT-116 colon 72.7% | HCC-2998 colon 107% | KM12 colon 109%

CCn1cc(C(=O)O)c(=O)c2cc(F)c(N3CCN(CC(=O)Nc4ccc(C(C)=O)cc4)CC3)cc21
inactive: SR leukemia 91.9% | RPMI-8226 leukemia 106% | OVCAR-8 ovarian 100% | OVCAR-5 ovarian 107% | OVCAR-4 ovarian 113% | SK-OV-3 ovarian 99.9% | IGROV1 ovarian 102% | OVCAR-3 ovarian 111% | NCI/ADR-RES ovarian 97.1% | T-47D breast 92% | BT-549 breast 109% | MDA-MB-435 melanoma 102% | SW-620 colon 103% | MCF7 breast 99.1% | HCT-116 colon 104% | HCC-2998 colon 96.2% | KM12 colon 97.4%

COc1cc2ncn3c(=O)c4c5c(sc4nc3c2cc1OC)CCCCC5
inactive: SR leukemia 97.9% | RPMI-8226 leukemia 103% | OVCAR-8 ovarian 102% | OVCAR-5 ovarian 98.6% | OVCAR-4 ovarian 101% | SK-OV-3 ovarian 99.6% | IGROV1 ovarian 79.3% | OVCAR-3 ovarian 98.4% | NCI/ADR-RES ovarian 92.4% | T-47D breast 84.7% | BT-549 breast 105% | MDA-MB-435 melanoma 109% | SW-620 colon 101% | MCF7 breast 86.8% | HCT-116 colon 97.4% | HCC-2998 colon 106% | KM12 colon 99.2%
